Assay results as given in PubChem BioAssay (NCI).
Several values for one entry are separate records, joined by “and”; a condition that tells them apart may be missing. Identical values can stand only once. The panel holds about 83,000 compounds, 20% with a hit somewhere; the sample as a whole holds those more often.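 Step 1: grow cells in 96-well plates. Step 2: add test compound at a single concentration. Step 3: incubate 48 h. Step 4: record percent growth.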 Unmarked numbers belong to inactive results. Activity calls are given as the source filed them. How the source made its calls: active means growth percent below 10; inactive means the rest.

System: MDA-MB-468 breast
Assay: NCI-60 one-dose screen, 48 h (100 = growth as untreated, 0 = no growth, -100 = all killed)
Settings: 10 µM unless noted

| Compound | growth |
| --- | --- |
| CCN(CC)c1nc(SCc2ccccc2Cl)ncc1C | 69.6% |
| CC(C)=CCc1ccc(O)c(=O)cc1C(C)C | -24.2% (active) |
| CCCCCSc1ccc2nc(NC(=O)OCC)sc2c1 | -10.5% (active) |
| COc1ccc2c(c1)N(Cc1ccc(Cl)cc1)CCC2N1CCCC1=O (stereo not given) | 42.3% |
| CC(C)OCc1cc(CN2CCN(c3cccc(Cl)c3)CC2)c(O)c2ncccc12 | -15.4% (active) |
| CCOc1ccc(-c2cnnn2-c2nonc2-n2cccc2)cc1 | 10.6% |
| CCCCCCOC(=O)c1cc(-c2ccc(F)cc2)nc2ccccc12 | 105% |
| Nc1cc2c(cc1Cl)-c1ccc([N+](=O)[O-])cc1/C2=N\O | 77.7% |
| CC1(C)CC[C@]2(C(=O)O)CC[C@]3(C)[C@H](CC[C@@H]4[C@@]5(C)CCC(=O)C(C)(C)[C@@H]5CC[C@]43C)[C@H]2[C@H]1OC(=O)C(F)(F)F | -71% [100 µM] (active) |
| CCSc1oc(-c2ccccc2)nc1[P+](c1ccccc1)(c1ccccc1)c1ccccc1 | -37.6% (active) |
| CN(C)c1ccc(-c2ccc(-c3ccc(C(=N)N)cc3)s2)cc1 | -69.7% (active) |
| CC[C@H](Nc1nc(N)nc(C)c1C#N)c1nc2cccc(NCCCCCC(=O)NO)c2c(=O)n1-c1ccccc1 | 11.7% |
| O=C(O)c1cn(C2CC2)c2cc(N3CCN(C(=O)N/N=C/c4cccc5ccccc45)CC3)c(F)cc2c1=O | 103% |
| O=C1C2=C(C(=O)c3c(O)cccc31)C(c1ccco1)c1sc(=O)[nH]c1S2 (stereo not given) | 7.85% (active) |
| Cc1ccc(/C=C2\COc3ccc(O)c(O)c3C2=O)cc1 | -18.5% (active) |
| CC(C)(C)c1nn(-c2ccccc2)c2c1C(=O)CSC(c1ccc3c(c1)OCO3)N2 (stereo not given) | 120% |
| CCOC(=O)c1c(C)nc2c(c1N)C(=O)C(=O)N2Cc1ccc(C(F)(F)F)cc1 | 77.8% |
| CC(C)(C)n1cc(-c2ccnc(NCCNS(=O)(=O)c3ccc(Cl)cc3)c2)c(-c2cccc(O)c2)n1 | 32.6% |
| CCC(CC)NCC(C)(C)O | 104% |
| Nc1cccc(-c2nc3sccn3c2-c2ccnc(NCCCNS(=O)(=O)c3cccc4ccccc34)n2)c1 | 18.2% |

| Compound | growth |
| --- | --- |
| O=C(COCc1c(-c2ccccc2)no[n+]1[O-])Nc1ccc(C(=O)/C=C/c2ccc3c(c2)OCO3)cc1 | 98.7% |
| CCCCNc1ccc(Nc2ccccc2)cc1 | 11.4% |
| CCN(CC)Cc1cc(C=C2C(=O)NC(=S)NC2=O)cc(OC)c1O | 108% |
| COc1ccc(C(=O)c2cc(F)c(F)c(OC)c2F)cc1OC(=O)CCl | 61.3% |
| Cc1ccc(Nc2nc(-c3cc(O)c(C)c(C)c3O)cs2)cc1 | 44.5% |
| c1ccc(OCCC[P+](c2ccccc2)(c2ccccc2)c2ccccc2)cc1 | -7.95% (active) |
| COc1ccc(Nc2ncccc2NC(=O)c2cn(Cc3cccc(Oc4ccccc4)c3)nn2)cc1OC | 55.6% |
| CCOc1ccc(/C=N\N=C\c2ccc(OCC)cc2)cc1 | 77% |
| c1cn2cc(-c3ccc4cn[nH]c4c3)nc(Nc3ccc(N4CCOCC4)cc3)c2n1 | 61.8% |
| CN(C)CCOc1ccc(/C(=C(/CCCl)c2ccccc2)c2ccccc2)cc1 | -57.1% (active) |
| CC1=NN(c2ccccc2Cl)C(=O)/C1=C\c1cn(S(=O)(=O)c2ccc(C)cc2)c2ccccc12 | 119% |
| O=S(=O)(Nc1cc(Sc2cccc3cccnc23)c(O)c2ccccc12)c1ccccc1 | -42.6% (active) |
| COc1ccc(C(=O)CSc2nc3c(c(Nc4ccc(S(N)(=O)=O)cc4)n2)CCCC3)cc1 | 108% |
| Nc1nc2c(s1)CCc1c-2c(Br)n(Cc2ccccc2)c1Br | 33.4% |
| Cn1nc(C(F)(F)F)cc1-c1cc(Cl)c(OCc2ccc(Cl)cc2)c(-c2ccc(Cl)c(C(F)(F)F)c2)c1O | -16.1% (active) |
| OCC(Nc1ncnc2ccc(-c3cnc4cnccn34)cc12)c1ccccc1 (stereo not given) | -2.48% (active) |
| CCCCCc1nc2c(c3c1CCCC3)CCCC2 | 75.5% |
| CN(C)C(=S)SC(=S)N(C)C | 91.4% and 95.3% |
| Cc1cc(C#Cc2ccc(C(C)(C)C)cc2)ccc1-n1c(/C=C/c2c(Cl)cccc2Cl)nc2ccccc2c1=O | 91.1% |
| Nc1ncc([N+](=O)[O-])cn1 | 96.2% |
